Common to all, as to settings: modulator concentration 10 µM
Assay [1] concerns RAW-Dual (murine macrophage reporter line). Briefly: NF-kB reporter (SEAP) activity fold change vs agonist alone; higher = enhanced NF-kB activity. In short, it runs like this:
(§1)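 Compound reached 10 μM final in each well by pin transfer, onto RAW-Dual murine macrophage reporter cells seeded at 50 000 per well in 384-well plates. After 1 hour at 37 °C, the cells were stimulated overnight with a PRR agonist. SEAP in the supernatant was read with QUANTI-Blue at 620 nm absorbance for NF-κB, and Lucia luciferase was read with QUANTI-Luc luminescence for IRF. Each signal was turned into fold change against the mean agonist-only control on the same plate, and two replicate plates were averaged with propagated errors.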

Assay [2] has the same test system. Kind of assay: IRF reporter (Lucia luciferase) activity fold change vs agonist alone; higher = enhanced IRF activity. The gist of the method:
as §1

For assay [3] the test system is unchanged. Briefly: viability score (confluency relative to resting cells, overnight) (fraction); higher = more viable, active = viable (0.7 or more). In short, it runs like this:
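RAW-Dual macrophages in 384-well plates were treated overnight with compound at 10 μM final. IncuCyte imaging recorded confluency, and IncuCyte software built two confluency masks across every imaged well. The viability score expresses confluency relative to resting cells and was judged against a cutoff, which a compound met only if both masks exceeded 70% of resting cells.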

[4] abbreviates: agonist: CpG ODN 1826 0.5 ug/mL.

Each structure is given as a SMILES string. ± gives the standard deviation.

Consider `O=Cc1ccc(OCc2cccc([N+](=O)[O-])c2)c(Br)c1`, for which the NF-kB reporter was determined as 0.777 ± 0.091 in assay [1] (setting [4]), 0.737 ± 0.057 in assay [1] (agonist: LPS 0.1 ug/mL) and 1.09 ± 0.18 in assay [1] (agonist: MPLA […]). Besides, the IRF reporter came to 0.963 ± 0.045 in assay [2] (agonist: 3'3'-cGAMP 10 ug/mL), 1.4 ± 0.09 in assay [2] (agonist: LPS 0.1 ug/mL) and 1.49 ± 0.12 in assay [2] (agonist: MPLA […]). In addition, the viability score in assay [3] is 1 (active).
Turning to `c1ccc(-c2cc3c4cccn4ccn3c2)cc1`, the values for the NF-kB reporter in assay [1] (setting [4]), in assay [1] (agonist: LPS 0.1 ug/mL) and in assay [1] (agonist: MPLA […]) were 1.03 ± 0.1, 0.87 ± 0.068 and 0.848 ± 0.085, respectively. Also, the IRF reporter turned out to be 0.31 ± 0.029 in assay [2] (agonist: 3'3'-cGAMP 10 ug/mL), 1.29 ± 0.21 in assay [2] (agonist: LPS 0.1 ug/mL) and 1.32 ± 0.39 in assay [2] (agonist: MPLA […]). Also, the viability score in assay [3] is 1.04 (active).
Consider `COC(=O)C1=CN(CC2CCCO2)C=C(C(=O)OC)C1c1ccc2c(c1)OCO2` (stereo not drawn), for which the values for the NF-kB reporter in assay [1] (setting [4]), in assay [1] (agonist: LPS 0.1 ug/mL) and in assay [1] (agonist: MPLA […]) were 1.03 ± 0.12, 1.1 ± 0.093 and 1.02 ± 0.071, respectively. For the same compound, the IRF reporter in assay [2] (agonist: 3'3'-cGAMP 10 ug/mL) was 1.07 ± 0.036; in assay [2] (agonist: LPS 0.1 ug/mL), 1.46 ± 0.16; in assay [2] (agonist: MPLA […]) it was 1.12 ± 0.089. Moreover, the viability score in assay [3] is 1.01 (active).
For `O=C(Cc1ccc([N+](=O)[O-])cc1)NN=Cc1ccccn1`, the values for the NF-kB reporter in assay [1] (setting [4]), in assay [1] (agonist: LPS 0.1 ug/mL) and in assay [1] (agonist: MPLA […]) were 1.09 ± 0.18, 1.07 ± 0.077 and 1.04 ± 0.04, respectively. Also, the IRF reporter in assay [2] (agonist: 3'3'-cGAMP 10 ug/mL) was determined as 0.89 ± 0.11; in assay [2] (agonist: LPS 0.1 ug/mL), 1.05 ± 0.12; in assay [2] (agonist: MPLA […]), 1.08 ± 0.14. Moreover, the viability score in assay [3] is 1 (active).
Take `CN1CCC(=C2c3ccccc3C=Cc3ccccc32)CC1` [Prestw-103]: the values for the NF-kB reporter in assay [1] (setting [4]), in assay [1] (agonist: LPS 0.1 ug/mL) and in assay [1] (agonist: MPLA […]) were 0.516 ± 0.038, 0.833 ± 0.056 and 1.01 ± 0.053, respectively. Moreover, the IRF reporter in assay [2] (agonist: 3'3'-cGAMP 10 ug/mL) stood at 0.72 ± 0.067; in assay [2] (agonist: LPS 0.1 ug/mL) it was 0.905 ± 0.1; in assay [2] (agonist: MPLA […]) it was 0.915 ± 0.12. Further, the viability score in assay [3] is 0.293 (inactive).
`COc1ccc([C@@H]2Sc3ccccc3N(CCN(C)C)C(=O)[C@@H]2OC(C)=O)cc1.Cl`: the NF-kB reporter in assay [1] (setting [4]) was determined as 0.958 ± 0.074; in assay [1] (agonist: LPS 0.1 ug/mL), 1.02 ± 0.053; in assay [1] (agonist: MPLA […]), 1.21 ± 0.064. In addition, the IRF reporter was determined as 0.969 ± 0.15 in assay [2] (agonist: 3'3'-cGAMP 10 ug/mL), 0.997 ± 0.11 in assay [2] (agonist: LPS 0.1 ug/mL) and 1.05 ± 0.1 in assay [2] (agonist: MPLA […]). In addition, in assay [3], the viability score is 0.985 (active).
On to `NNc1ncnc2scc(-c3ccc(Cl)cc3)c12`, for which the NF-kB reporter turned out to be 0.931 ± 0.071 in assay [1] (setting [4]), 0.867 ± 0.07 in assay [1] (agonist: LPS 0.1 ug/mL) and 1.32 ± 0.42 in assay [1] (agonist: MPLA […]). The figures for the IRF reporter in assay [2] (agonist: 3'3'-cGAMP 10 ug/mL), in assay [2] (agonist: LPS 0.1 ug/mL) and in assay [2] (agonist: MPLA […]) were 0.333 ± 0.015, 1.3 ± 0.15 and 1.48 ± 0.21, respectively. The viability score in assay [3] was 0.997 (active).
With `S=c1n(CN2CCOCC2)nc(-c2ccccc2Cl)n1-c1ccccc1`, the NF-kB reporter in assay [1] (setting [4]) was determined as 1.06 ± 0.059; in assay [1] (agonist: LPS 0.1 ug/mL), 0.985 ± 0.067; in assay [1] (agonist: MPLA […]), 0.947 ± 0.074. Further, the IRF reporter in assay [2] (agonist: 3'3'-cGAMP 10 ug/mL) stood at 0.944 ± 0.047; in assay [2] (agonist: LPS 0.1 ug/mL), 1.32 ± 0.18; in assay [2] (agonist: MPLA […]), 1.16 ± 0.13. The viability score in assay [3] was 0.993 (active).
In the case of `COCCNC(=O)C=Cc1ccccc1`, the NF-kB reporter in assay [1] (setting [4]) stood at 1.12 ± 0.12; in assay [1] (agonist: LPS 0.1 ug/mL), 0.936 ± 0.085; in assay [1] (agonist: MPLA […]), 1.05 ± 0.072. For the same compound, the IRF reporter in assay [2] (agonist: 3'3'-cGAMP 10 ug/mL) is 1.02 ± 0.15; in assay [2] (agonist: LPS 0.1 ug/mL), 0.98 ± 0.055; in assay [2] (agonist: MPLA […]) it was 1.03 ± 0.074. In assay [3], the viability score is 0.991 (active).
Regarding `Brc1ccc(C(Cc2ccccc2)Nc2ccccn2)cc1` (stereo not drawn), the NF-kB reporter in assay [1] (setting [4]) was determined as 0.255 ± 0.014; in assay [1] (agonist: LPS 0.1 ug/mL), 1.07 ± 0.071; in assay [1] (agonist: MPLA […]), 0.929 ± 0.084. Moreover, the IRF reporter in assay [2] (agonist: 3'3'-cGAMP 10 ug/mL) was 1.27 ± 0.042; in assay [2] (agonist: LPS 0.1 ug/mL), 1.75 ± 0.12; in assay [2] (agonist: MPLA […]) it was 1.28 ± 0.12. In addition, the viability score in assay [3] was 0.959 (active).
For `C#CCCCCCCCCCCCC(=O)CC(O)COC(C)=O` (stereo not drawn), the NF-kB reporter in assay [1] (setting [4]) came out at 0.822 ± 0.073; in assay [1] (agonist: LPS 0.1 ug/mL) it was 0.338 ± 0.034; in assay [1] (agonist: MPLA […]), 0.808 ± 0.022. Further, the IRF reporter in assay [2] (agonist: 3'3'-cGAMP 10 ug/mL) came to 0.176 ± 0.019; in assay [2] (agonist: LPS 0.1 ug/mL), 0.878 ± 0.098; in assay [2] (agonist: MPLA […]), 0.81 ± 0.15. In addition, the viability score in assay [3] is 0.849 (active).
As to `Clc1cccc(OCCCOc2cccc3cccnc23)c1`, the NF-kB reporter was 0.586 ± 0.046 in assay [1] (setting [4]), 1.13 ± 0.091 in assay [1] (agonist: LPS 0.1 ug/mL) and 1.53 ± 0.17 in assay [1] (agonist: MPLA […]). Besides, the IRF reporter in assay [2] (agonist: 3'3'-cGAMP 10 ug/mL) came to 0.948 ± 0.11; in assay [2] (agonist: LPS 0.1 ug/mL), 1.18 ± 0.083; in assay [2] (agonist: MPLA […]) it was 2.83 ± 0.56. Further, the viability score in assay [3] was 0.818 (active).
As to `COc1ccc(C2NC(=O)C(O)=C2C(C)=O)cc1` (stereo not drawn), the NF-kB reporter was 0.734 ± 0.057 in assay [1] (setting [4]), 0.884 ± 0.11 in assay [1] (agonist: LPS 0.1 ug/mL) and 1.09 ± 0.095 in assay [1] (agonist: MPLA […]). The IRF reporter came to 0.914 ± 0.047 in assay [2] (agonist: 3'3'-cGAMP 10 ug/mL), 1.29 ± 0.085 in assay [2] (agonist: LPS 0.1 ug/mL) and 1.41 ± 0.12 in assay [2] (agonist: MPLA […]). Moreover, the viability score in assay [3] was 1.01 (active).
Regarding `Cc1ccc(NC(=O)Nc2c(C)nc(N3CCN(C)CC3)nc2C)cc1F`, the NF-kB reporter stood at 0.993 ± 0.049 in assay [1] (setting [4]), 1.03 ± 0.11 in assay [1] (agonist: LPS 0.1 ug/mL) and 0.818 ± 0.037 in assay [1] (agonist: MPLA […]). The IRF reporter in assay [2] (agonist: 3'3'-cGAMP 10 ug/mL) is 0.925 ± 0.046; in assay [2] (agonist: LPS 0.1 ug/mL), 1.21 ± 0.083; in assay [2] (agonist: MPLA […]), 1.17 ± 0.15. For the same compound, the viability score in assay [3] was 0.97 (active).

The values above are taken from the supplement of paper PMC10646978.
